Assay outcomes as filed in PubChem.
FXIIa inh mix: inhibitors of human coagulation factor XIIa, pooled mixtures; actives 0.2% (n = 62,000); purified FXIIa, fluorogenic substrate; inhibition, % at 5 µM; P00748;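 further: 0% = enzyme without compound and 100% = no enzyme blank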
Cathepsin G inh: cathepsin G (human) inhibition | P08311 | inhibition, % at 5 µM (by protocol) | AID 581 | purified enzyme, AMC-tetrapeptide fluorescence, pooled mixtures | actives 0.2% (n = 62,000);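 active means inhibition above 20% in each of the two mixture wells holding the compound; inactive means inhibition of 20% or less in either well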;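 further: 0% = enzyme control without mixture and 100% = blank lacking enzyme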
FXIa mix inh: inhibitors of human coagulation factor XIa, pooled mixtures | P03951 | purified FXIa, fluorogenic substrate | inhibition, % at 5 µM | actives 0.19% (n = 62,000);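 further: each value is inhibition by a whole ten-compound pool holding the compound; 0% = enzyme with no mixture and 100% = wells lacking enzyme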
C1s block: blocks human complement C1s protease activity. P09871. purified C1s, fluorogenic AMC substrate, pooled mixtures. mean inhibition % of two 10-compound mixtures (active compounds read high), % at 5 µM (by protocol). actives 0.16% (n = 62,000). AID 538;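 active means inhibition above 20% in each of the two 10-compound mixture wells holding the compound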;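 further: 0% = enzyme wells lacking compound mixture and 100% = no-enzyme blank wells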
Target sequence (P09871 16-437 limits assumed): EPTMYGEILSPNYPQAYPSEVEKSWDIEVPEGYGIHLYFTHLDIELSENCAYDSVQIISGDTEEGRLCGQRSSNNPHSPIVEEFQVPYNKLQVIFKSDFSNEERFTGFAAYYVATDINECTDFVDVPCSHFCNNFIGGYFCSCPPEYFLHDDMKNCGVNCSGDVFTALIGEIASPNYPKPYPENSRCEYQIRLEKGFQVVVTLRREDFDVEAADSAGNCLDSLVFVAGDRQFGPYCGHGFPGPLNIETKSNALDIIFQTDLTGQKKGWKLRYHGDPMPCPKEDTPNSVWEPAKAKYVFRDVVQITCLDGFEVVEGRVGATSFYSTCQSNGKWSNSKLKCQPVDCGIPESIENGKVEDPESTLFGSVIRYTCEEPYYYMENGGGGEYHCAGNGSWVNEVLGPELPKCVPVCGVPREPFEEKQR
Target sequence (P09871 438-688 limits assumed): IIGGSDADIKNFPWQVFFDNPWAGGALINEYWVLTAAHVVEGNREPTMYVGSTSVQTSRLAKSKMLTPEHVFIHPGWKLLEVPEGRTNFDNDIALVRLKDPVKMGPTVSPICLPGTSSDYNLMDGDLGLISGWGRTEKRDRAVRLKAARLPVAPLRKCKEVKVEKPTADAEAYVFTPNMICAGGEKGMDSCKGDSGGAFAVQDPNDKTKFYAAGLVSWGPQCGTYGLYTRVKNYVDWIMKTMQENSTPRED
* hit, by the source's call. Shown are actives, neighbours in structure and some others; about 0.61% of the full set was active somewhere. Unless noted, no stated cut-off is given here; in the data, active means inhibition above about 20% (passing the limit was not always enough); inactive means the rest.

SMILES	FXIIa inh mix	Cathepsin G inh	FXIa mix inh	C1s block
CCOc1ccc2nc(NC(=O)CN3CCC(n4nnc5cc(F)ccc54)CC3)sc2c1	31.5*	-6.3	3.9	-28.7
COC(=O)c1ccc(NC(=O)NS(=O)(=O)c2ccc(C)cc2)cc1	17.7	1.9	9.9	-2.1
COc1ccc(S(=O)(=O)NCc2csc(C)n2)cc1	-1.9	-7.5	4.2	-22.8
CC1(C)COCN1S(=O)(=O)c1ccc(C(=O)Nc2nnc(-c3ccc(Cl)s3)o2)cc1	10.8	10.1	11.2	23.1*
COC(=O)c1cc(Br)c(=O)n(-c2ccccn2)c1	-1.8	7.5	-3.7	0.7
C=CCNC(=O)NS(=O)(=O)c1ccc(C)cc1	1.5	8.9	22.3*	15.1
Cc1nn(-c2ccccc2)c2sc(C(=O)OCc3nnc(-c4ccccc4)o3)cc12	5.6	6.9	0.7	-13.2
COc1ccc(-c2nnc(NC(=O)c3ccc(S(=O)(=O)N4COCC4(C)C)cc3)o2)cc1	3.4	1.3	5.8	12.3
COC(=O)c1cc(Br)c(=O)n(-c2ccc(C(C)=O)cc2)c1	21.3*	7.4	1.5	-3.0
CCn1cnc2sc(C(=O)N(Cc3ccc(N(C)C)cc3)Cc3ccco3)c(C)c2c1=O	-19.6	3.9	23.0*	-4.7
COc1ccc(C(=S)N2CCN(C)CC2)cc1Br	3.2	-14.3	-2.1	16.7
Cc1cc(C)cc(N(CC(=O)N2CCn3c2nc2ccccc23)S(=O)(=O)c2c(C)noc2C)c1	6.2	0.5	41.0	-41.4
CN/C=C1\C(=O)C(C)(C)Oc2ccc3ccc(=O)oc3c21	2.4	10.0	12.6	23.1*
Cc1cc2oc(=O)cc(CN3CCCCC3C)c2c(C)c1Cl (stereo not drawn)	17.7	11.0	9.1	8.0
COc1ccc(CCn2c(SCC(=O)Nc3cc(C)on3)nc3ccsc3c2=O)cc1OC	21.8*	-0.3	8.4	5.7
Cc1ccc(Cn2c(NCCCn3ccnc3)nc3c2c(=O)n(C)c(=O)n3C)cc1	11.0	6.2	12.9	6.5
COc1ccc(C(=O)n2ccc(C)n2)cc1Br	3.6	20.7*	15.6	20.4
CC1CCCCN1CCNC(=O)C1CCN(S(=O)(=O)N2CCCCC2)CC1 (stereo not drawn)	20.6*	-1.7	-2.9	-80.6
Cc1nc(CNS(=O)(=O)c2cc(C)c(C)cc2C)cs1	-6.4	7.2	7.8	56.9*
COc1ccc(CCn2c(SCC(=O)Nc3cc(C)on3)nc3ccccc3c2=O)cc1OC	-16.8	11.3	4.5	12.7
CCc1cc(C(=O)OC)c(NC(=O)CC2NCCNC2=O)s1 (stereo not drawn)	5.0	-0.3	3.2	3.2
O=C(COc1ccccc1)NCCc1cn2ccsc2n1	8.8	8.9	5.4	9.5
COc1cccc(Oc2ccc(N)cn2)c1	23.2*	0.3	-9.0	-11.5
